Measurements published in PubChem BioAssay (NCATS).
Records with an inconclusive call do not appear. Where a call stands in place of a potency, no number is given. Active and inactive are the calls of the source. The call rests on the fitted dose curve; in most records, active means well fitted curve in the direction sought with a large enough effect; inconclusive means small, poorly fitted or top-dose-only effect, or another doubt; inactive means no such curve, though single readings can be large; an effect the other way counts as inactive or inconclusive.

Biological target: Lysine-specific demethylase 5B (Homo sapiens) (UniProt Q9UGL1)
Assay: Optimization screen for KDM5B Histone Demethylases FDH coupled qHTS against the LOPAC library (AID 1347166)
Conditions: KDM5B demethylation, FDH-coupled NADH fluorescence (FDH is formaldehyde dehydrogenase); series mostly up to 57.5 µM
Outline: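 KDM5BDeltaAP (200nM final) preincubated 10 min with compound, then 12.5uM H3K4Me3, 25uM a-ketoglutarate, ascorbate, Fe(II), NAD+ and FDH added; 50mM HEPES pH 7.5, 0.01% Tween-20. NADH fluorescence (340/450 nm) change over 30 min, room temperature.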

Lysine-specific demethylase 5B (Homo sapiens), sequence (Q9UGL1 whole entry, looked up): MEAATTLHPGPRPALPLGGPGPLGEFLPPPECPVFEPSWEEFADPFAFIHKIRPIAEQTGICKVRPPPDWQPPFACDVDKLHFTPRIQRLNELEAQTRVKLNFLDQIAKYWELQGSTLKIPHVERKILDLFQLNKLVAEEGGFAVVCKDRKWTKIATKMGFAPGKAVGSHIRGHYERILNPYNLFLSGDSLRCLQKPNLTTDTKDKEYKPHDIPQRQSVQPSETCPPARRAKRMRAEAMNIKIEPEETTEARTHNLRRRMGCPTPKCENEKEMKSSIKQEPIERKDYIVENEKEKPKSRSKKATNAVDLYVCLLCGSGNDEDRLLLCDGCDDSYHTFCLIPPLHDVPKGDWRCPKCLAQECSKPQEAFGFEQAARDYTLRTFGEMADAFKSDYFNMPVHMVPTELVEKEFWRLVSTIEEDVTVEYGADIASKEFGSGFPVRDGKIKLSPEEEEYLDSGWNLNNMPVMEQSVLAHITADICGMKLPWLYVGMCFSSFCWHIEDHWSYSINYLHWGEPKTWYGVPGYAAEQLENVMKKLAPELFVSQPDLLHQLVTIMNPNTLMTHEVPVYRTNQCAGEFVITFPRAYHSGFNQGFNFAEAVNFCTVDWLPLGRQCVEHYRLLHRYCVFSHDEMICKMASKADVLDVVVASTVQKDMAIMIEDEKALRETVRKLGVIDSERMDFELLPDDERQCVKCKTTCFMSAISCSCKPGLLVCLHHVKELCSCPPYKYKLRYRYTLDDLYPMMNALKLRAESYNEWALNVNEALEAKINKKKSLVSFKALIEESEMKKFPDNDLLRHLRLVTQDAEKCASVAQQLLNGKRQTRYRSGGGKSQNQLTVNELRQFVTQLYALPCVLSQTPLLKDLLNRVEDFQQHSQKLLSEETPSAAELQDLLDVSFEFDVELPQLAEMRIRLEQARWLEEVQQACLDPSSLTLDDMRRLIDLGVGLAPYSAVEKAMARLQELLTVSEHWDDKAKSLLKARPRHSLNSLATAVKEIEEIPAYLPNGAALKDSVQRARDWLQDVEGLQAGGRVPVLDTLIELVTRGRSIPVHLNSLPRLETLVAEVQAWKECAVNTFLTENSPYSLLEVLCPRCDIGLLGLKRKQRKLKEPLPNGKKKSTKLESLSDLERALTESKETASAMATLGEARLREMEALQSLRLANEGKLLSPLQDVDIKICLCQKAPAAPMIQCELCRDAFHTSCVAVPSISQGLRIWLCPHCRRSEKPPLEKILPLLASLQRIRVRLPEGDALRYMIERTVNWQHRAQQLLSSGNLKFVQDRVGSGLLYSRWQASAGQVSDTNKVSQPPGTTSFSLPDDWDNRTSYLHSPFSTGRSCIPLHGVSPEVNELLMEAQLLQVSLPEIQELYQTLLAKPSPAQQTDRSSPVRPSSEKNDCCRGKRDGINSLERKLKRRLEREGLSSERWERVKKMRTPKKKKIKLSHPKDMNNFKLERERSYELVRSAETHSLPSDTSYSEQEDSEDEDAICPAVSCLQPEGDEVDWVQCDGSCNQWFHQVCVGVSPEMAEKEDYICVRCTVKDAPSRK

Row | SMILES | outcome
1 | CNC(=O)[C@H]1O[C@@H](n2cnc3c(NCc4cccc(I)c4)ncnc32)[C@H](O)[C@@H]1O | inactive
2 | NC(=O)C(=O)O | inactive
3 | C[N+]1(C)CCC(OC(=O)C(c2ccccc2)c2ccccc2)CC1 | inactive
4 | CNc1ncnc2c1ncn2[C@@H]1O[C@H](CO)[C@@H](O)[C@H]1O | inactive
5 | Cc1ccc(C(=O)O[C@H](C(=O)O)[C@@H](OC(=O)c2ccc(C)cc2)C(=O)O)cc1 (tested in a mixture with another compound) | inactive
6 | C[N+]1(C)C2CC(OC(=O)[C@H](CO)c3ccccc3)CC1C1OC12 (stereo not given in full) | inactive
7 | O=C(O)CC1CCCc2ccccc2C1O (stereo not given) | inactive
8 | c1ccc(-c2ccccn2)nc1 | inactive
9 | S=C(S)OC1CC2CC1C1CCCC21 (stereo not given) | inactive
10 | O=C(c1ccc(OCCCc2cnc[nH]2)cc1)C1CC1 | inactive
11 | NC(N)=NC(=O)c1nc(Cl)c(N2CCCCCC2)nc1N | inactive
12 | Oc1cc2c(cc1O)CN(C(=S)NCCc1ccc(Cl)cc1)CCC2 | inactive
13 | COc1cc(OC)c(/C=C2/C(=O)Nc3ccccc32)c(OC)c1 | inactive
14 | CN1[C@@H](CC(=O)c2ccccc2)CCC[C@H]1C[C@H](O)c1ccccc1 | inactive
15 | O=c1[nH]c2cc([N+](=O)[O-])c([N+](=O)[O-])cc2[nH]c1=O | inactive
16 | C[N+](C)(C)CCOP(=O)(O)OP(=O)([O-])OC[C@H]1O[C@@H](n2ccc(N)nc2=O)[C@H](O)[C@@H]1O | inactive
17 | NCCCCC(=O)O | inactive

Row | SMILES | outcome
18 | CN(C)c1nc2c(Br)c(Br)c(Br)c(Br)c2[nH]1 | inactive
19 | Cc1ccccc1CNc1ncnc2c1ncn2C1OC(CO)C(O)C1O (stereo not given) | inactive
20 | Fc1cccc(/C=N/N=C/c2cccc(F)c2)c1 | inactive
21 | C[C@@H](CN1CCC(Cc2ccccc2)CC1)[C@@H](O)c1ccc(O)cc1 | inactive
22 | NS(=O)(=O)C#Cc1ccccc1 | inactive
23 | O=C(O)c1cc(=O)c2c(Cl)cc(Cl)cc2[nH]1 | inactive
24 | CC[C@@H](C)[C@H]1O[C@]2(CC[C@H]1C)C[C@@H]1C[C@@H](CC=C(C)[C@@H](O[C@H]3C[C@H](OC)[C@@H](O[C@H]4C[C@H](OC)[C@@H](O)[C@H](C)O4)[C@H](C)O3)[C@@H](C)C=CC=C3CO[C@@H]4[C@H](O)C(C)=C[C@@H](C(=O)O1)[C@]34O)O2 | inactive
25 | Ic1ccc(N2CCN(Cc3c[nH]c4ncccc34)CC2)cc1 | inactive
26 | C=CC(N)CCC(=O)O (stereo not given) | inactive
27 | NC(=O)C1=CN(C2OC(COP(=O)(O)OP(=O)(O)OC[C@H]3O[C@@H](n4cnc5c(N)ncnc54)[C@H](OP(=O)(O)O)[C@@H]3O)C(O)C2O)C=CC1 (stereo not given in full) | inactive
28 | O=C(Nc1ccccc1)c1cc([N+](=O)[O-])ccc1Cl | inactive
29 | O=c1[nH]c2cc(C(F)(F)F)ccc2n1-c1cc(C(F)(F)F)ccc1O | inactive
30 | Nc1nc(Cl)nc2c1ncn2[C@@H]1O[C@H](COP(=O)(O)OP(=O)(O)OP(=O)(O)O)[C@@H](O)[C@H]1O | inactive
31 | CC(C)ON([C@@H](C(=O)NO)C(C)C)S(=O)(=O)c1ccc(-c2ccccc2)cc1 | inactive
32 | COc1cccc(C(=O)NCCN2CCN(c3ccc(Cl)cc3)CC2)c1 | inactive
33 | CC(=O)SCC[N+](C)(C)C | inactive
34 | CCCCCCCCCCCCCCCC(=O)NCC(COP(=O)([O-])OCC[N+](C)(C)C)OCC (stereo not given) | inactive

Tested on: not listed separately
Assay: Vero cells viability qHTS for Zika virus inhibitors (AID 1347167)
Conditions: cytotoxicity counter-screen (Zika); series mostly up to 45.9 µM
Outline: (§1)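 Compounds were tested in concentration series on cells grown in DMEM containing 4% FBS. After 24 to 48 hours, cellular ATP was measured by luminescence with CellTiter Glo.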

Row | SMILES | outcome
35 | NC(=O)C(=O)O | inactive
36 | Oc1cc2c(cc1O)CN(C(=S)NCCc1ccc(Cl)cc1)CCC2 | inactive
37 | Cc1ccccc1CNc1ncnc2c1ncn2C1OC(CO)C(O)C1O (stereo not given) | inactive
38 | S=c1[nH]c(-c2ccccc2)cn1-c1ccccc1 | inactive
39 | Cn1c(=O)c2[nH]c(-c3ccccc3)nc2n(C)c1=O | inactive

Tested on: not listed separately
Assay: HepG2 cells viability qHTS for Zika virus inhibitors (AID 1347168)
Conditions: Zika counter-screen; series mostly up to 45.9 µM
Outline: as §1

Row | SMILES | outcome
40 | NC(=O)C(=O)O | inactive
41 | Oc1cc2c(cc1O)CN(C(=S)NCCc1ccc(Cl)cc1)CCC2 | inactive
42 | Cc1ccccc1CNc1ncnc2c1ncn2C1OC(CO)C(O)C1O (stereo not given) | inactive
43 | S=c1[nH]c(-c2ccccc2)cn1-c1ccccc1 | inactive
44 | Cn1c(=O)c2[nH]c(-c3ccccc3)nc2n(C)c1=O | inactive

Tested on: not listed separately
Assay: Tertiary RLuc qRT-PCR qHTS assay for Zika virus inhibitors (AID 1347169); further: nearly all actives have a fitted effect of over 55% in size; further: potency means the concentration at half of the fitted maximal effect
Conditions: infected Vero cells, reporter luminescence, 48-72 h; series mostly up to 45.9 µM
Outline: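 Luminescence read-out: live-cell Renilla luciferase substrate applied to infected Vero cells, signal measured after 1-1.5 hrs. Cells had received compound before ZIKV-RLuc (Cambodian strain, MOI 1-2) infection and were incubated 48-72 hrs at 37 degrees C.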

Row | SMILES | Potency
45 | NC(=O)C(=O)O | inactive
46 | Oc1cc2c(cc1O)CN(C(=S)NCCc1ccc(Cl)cc1)CCC2 | 13.1 µM (active)
47 | Cc1ccccc1CNc1ncnc2c1ncn2C1OC(CO)C(O)C1O (stereo not given) | inactive
48 | CC[C@@H](C)[C@H]1O[C@]2(CC[C@H]1C)C[C@@H]1C[C@@H](CC=C(C)[C@@H](O[C@H]3C[C@H](OC)[C@@H](O[C@H]4C[C@H](OC)[C@@H](O)[C@H](C)O4)[C@H](C)O3)[C@@H](C)C=CC=C3CO[C@@H]4[C@H](O)C(C)=C[C@@H](C(=O)O1)[C@]34O)O2 | 3.7 µM (active)
49 | S=c1[nH]c(-c2ccccc2)cn1-c1ccccc1 | inactive
50 | Cn1c(=O)c2[nH]c(-c3ccccc3)nc2n(C)c1=O | inactive
